In PubChem BioAssay (NCI) one finds growth inhibition data, which are given here for 21 compounds.

Compounds without any hit were thinned out: in the full panel of roughly 79,000, 15% have a hit. Values without a mark were called inactive. The source made the active and inactive calls. Cut-off read from the data, not from the text of the source: active = growth inhibition above about 70%; inactive = the rest.

Assay [1] is described as follows: NCI Yeast Anticancer Drug Screen. Data for the rad50 strain (AID 155).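 Note: 0% = growth of vehicle-only cultures of the same strain.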 Particulars: S. cerevisiae rad50 strain growth inhibition; at 50.0 µM; hits give high values. The method, boiled down:
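Compounds were tested on a yeast strain with an engineered DNA damage repair alteration; the reported value is growth inhibition normalised to vehicle treatment.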

Assay [2] is described as follows: NCI Yeast Anticancer Drug Screen. Data for the mec2-1 strain (AID 157). Particulars: S. cerevisiae mec2-1 strain, at 50.0 µM, hits give high values. Put shortly: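 Vehicle-treated cultures served as reference for growth inhibition of compound-exposed mec2-1 yeast.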
A short description of assay [3]: NCI Yeast Anticancer Drug Screen. Data for the sgs1 mgt1 strain (AID 161).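 Note: 0% = growth of cultures given vehicle only.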 As to conditions: S. cerevisiae sgs1 mgt1 strain, at 50.0 µM, hits give high values. Put shortly: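 Inhibition of yeast growth, normalised to vehicle-treated controls, is reported for a strain bearing genetic alterations in DNA damage repair.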
A short description of assay [4]: NCI Yeast Anticancer Drug Screen. Data for the cln2 rad14 strain (AID 165).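 Note: 0% = growth equal to vehicle treated cultures.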 As to conditions: S. cerevisiae cln2 rad14 strain, at 50.0 µM, hits give high values. Put shortly:
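Each compound was tested on cln2 rad14 yeast. Inhibition of growth was calculated against vehicle-exposed controls.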

The nature of assay [5]: NCI Yeast Anticancer Drug Screen. Data for the bub3 strain (AID 167). As to conditions: S. cerevisiae bub3 mutant strain, at 50.0 µM, hits give high values. Put shortly: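 Growth of a checkpoint-deficient yeast mutant is measured after compound exposure. Values represent inhibition relative to vehicle.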
Assay [6] in a line: NCI Yeast Anticancer Drug Screen. Data for the mlh1 rad18 strain (AID 175). Particulars: S. cerevisiae mlh1 rad18 strain growth inhibition; at 50.0 µM; hits give high values. Put shortly:
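Vehicle-treated cultures served as the reference for growth inhibition in a yeast strain carrying DNA damage repair alterations exposed to each compound.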

Consider `CC(=O)/C(=C\c1ccc(/C=C(\C(C)=O)C(=O)CCN(C)C)cc1)C(=O)CCN(C)C`, for which the growth inhibition in assay [1] was 38.6%; in assay [2], 58.5%; in assay [3], 7.05%; in assay [4] it was 5%; in assay [5] it was 5.65%; in assay [6], -19.6%.

In the case of `CCN1C(=O)/C(=C/c2cc([N+](=O)[O-])ccc2OCC(=O)O)SC1=S`, the growth inhibition was -1.85% in assay [1]; -11.3% in assay [2]; 3.5% in assay [3]; -42.8% in assay [4]; 2.55% in assay [5]; 1.4% in assay [6].

For the compound `N#CCC(=O)N/N=C\C(O)C(O)C(O)C(O)CO` (stereo unspecified), the growth inhibition in assay [1] is 0.1%; in assay [2], 2.6%; in assay [3], -10.8%; in assay [4] it was -1.45%; in assay [5], 4.5%; in assay [6] it was 11.1%.

With `COc1ccccc1/C=C/C(=O)N1CCC2(CC1)C(=O)N(C)CN2c1ccccc1`, the growth inhibition was -16% in assay [1]; 8.45% in assay [2]; -17.3% in assay [3]; -15.1% in assay [4]; -0.35% in assay [5]; -2.4% in assay [6].

On to `O=C1CCC(=O)Nc2ccc3nc4ccccc4c(c3c2)SCCCCCCCCCCCCSc2c3ccccc3nc3ccc(cc23)N1`, for which the growth inhibition is -22.4% in assay [1]; -15.2% in assay [2]; -15.2% in assay [3]; -36.4% in assay [4]; -8.4% in assay [5]; -0.85% in assay [6].

Take `CNc1c(C)cc(C#N)cc1C`: the growth inhibition was 7.45% in assay [1]; 1.25% in assay [2]; -10.6% in assay [3]; 0.2% in assay [4]; -4.7% in assay [5]; -5.4% in assay [6].

Take `O=C(Cn1c(=O)oc2ccc(C(=O)c3ccccc3Cl)cc21)c1ccc([N+](=O)[O-])cc1`: the growth inhibition in assay [1] was -27.6%; in assay [2], -28.3%; in assay [3], 13%; in assay [4], -8.45%; in assay [5], -2.25%; in assay [6] it was -2.65%.

On to `O=[N+]([O-])c1ccc(N=N/C(Cc2ccccc2)=N\Nc2ccccc2)cc1`, for which the growth inhibition is 31.4% in assay [1]; 12.9% in assay [2]; -0.2% in assay [3]; 22.6% in assay [4]; -10.4% in assay [5]; 4.65% in assay [6].

Take `CCOc1ccc(Nc2ncnc3sc4c(c23)CCCC4)cc1`: the growth inhibition in assay [1] is 10.3%; in assay [2], -1%; in assay [3] it was -1.15%; in assay [4], 12.7%; in assay [5] it was 17.2%; in assay [6] it was 8.9%.

Take `CCc1nc2ccccc2cc1C`: the growth inhibition in assay [1] is 5.5%; in assay [2], -4.55%; in assay [3], 3.5%; in assay [4] it was -19.6%; in assay [5], 1.1%; in assay [6], 2.6%.

Regarding `Cc1ccc(C(C)C)cc1OCCOCCCl`, the growth inhibition in assay [1] is -2.25%; in assay [2], 12.8%; in assay [3] it was -4.85%; in assay [4], -148%; in assay [5], -1%; in assay [6], 10.8%.

`CC(=O)Nc1ccc(S(=O)(=O)NNC(=O)C(=O)Nc2cccc(Cl)c2)cc1`: the growth inhibition in assay [1] was -12.5%; in assay [2] it was -21.4%; in assay [3], -18.2%; in assay [4] it was 16.4%; in assay [5], -0.1%; in assay [6] it was -1.6%.

With `CC1CCC(=O)CN1Cc1ccccc1` (stereo unspecified), the growth inhibition in assay [1] was 5.95%; in assay [2], 4.45%; in assay [3], 9.45%; in assay [4], -11.6%; in assay [5] it was 22.4%; in assay [6], 4.85%.

As to `O=C(O)CCc1ccc2c(c1)OCO2`, the growth inhibition is -2.1% in assay [1]; -24.1% in assay [2]; -5.85% in assay [3]; -5.4% in assay [4]; -34.1% in assay [5]; -11.4% in assay [6].

For the compound `O=C(COC(=O)C(CC(=O)c1ccccc1)Cc1ccccc1)c1ccc(-c2ccccc2)cc1` (stereo unspecified), the growth inhibition in assay [1] was 25.7%; in assay [2], 25.3%; in assay [3], 6%; in assay [4], 30.8%; in assay [5], 35.4%; in assay [6], 13.3%.

Consider `CC(=O)OC1CCC2(C)C(=CCC3C2CCC2(C)/C(=N\NS(=O)(=O)c4ccc(C)cc4)CCC32)C1` (stereo unspecified), for which the growth inhibition in assay [1] was 63.7%; in assay [2] it was 28.6%; in assay [3] it was 43.3%; in assay [4] it was -2.05%; in assay [5], 40.3%; in assay [6], 49.5%.

Regarding `C/C=C(\C)c1cc(O)c(C)c2c1Oc1cc(O)c(Cl)c(C)c1C(=O)O2`, the growth inhibition in assay [1] is 92.5% (active); in assay [2], 94.8% (active); in assay [3], 93.9% (active); in assay [4], 92.3% (active); in assay [5], 93.5% (active); in assay [6] it was 92.5% (active).

Turning to `O=C(CP(c1ccccc1)c1ccccc1)c1cccc(C(=O)CP(c2ccccc2)c2ccccc2)c1`, the growth inhibition in assay [1] was -4.3%; in assay [2], -22.1%; in assay [3], -5.05%; in assay [4], -8.6%; in assay [5] it was -14.3%; in assay [6], -19.4%.

In the case of `Cc1nn(CO)c(C)c1Br`, the growth inhibition was 9.8% in assay [1]; -18.4% in assay [2]; 5.9% in assay [3]; 21.8% in assay [4]; -2.6% in assay [5]; 11.7% in assay [6].

As for `Fc1ccc(Cl)c(-c2nc3ccccc3[nH]2)c1`, the growth inhibition in assay [1] is 14.2%; in assay [2], 15.4%; in assay [3], 2.85%; in assay [4], 2.35%; in assay [5], -1.5%; in assay [6] it was 47.3%.

As for `O=C(Nc1cccc2ccccc12)c1ccco1`, the growth inhibition in assay [1] is 14.8%; in assay [2] it was 16.5%; in assay [3] it was 8.6%; in assay [4], 3.8%; in assay [5], 1.65%; in assay [6], 7.9%.
